# According to PubChem BioAssay (NCI):
# Values joined by “and” are separate entries in the source; they are usually repeats but may differ in a detail not shown here. Identical values can stand only once. This is part of a sample that, as a whole, favours compounds with a hit. Of some 79,000 tested, about 15% had one in any assay. A number with no mark means an inactive call. Active and inactive are the calls of the source. Cut-off read from the data, not from the text of the source: active = growth inhibition above about 70%; inactive = the rest.
# What was measured:
# [1] = NCI Yeast Anticancer Drug Screen. Data for the rad50 strain (AID 155);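 note: 0% = growth of vehicle-only cultures of the same strain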; conditions: S. cerevisiae rad50 strain growth inhibition; at 50.0 µM; hits give high values
# Outline: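 Inhibition values express reduced yeast growth in compound-treated cultures relative to vehicle-treated controls.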
# [2] = NCI Yeast Anticancer Drug Screen. Data for the mec2-1 strain (AID 157); conditions: S. cerevisiae mec2-1 strain, hits give high values
# Outline: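 Mutant yeast (mec2-1) grown with compound; growth inhibition relative to vehicle control reported.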
# [3] = NCI Yeast Anticancer Drug Screen. Data for the sgs1 mgt1 strain (AID 161);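 note: 0% = growth of cultures given vehicle only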; conditions: S. cerevisiae sgs1 mgt1 strain, hits give high values
# Outline: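 Yeast cells carrying a defined DNA-repair defect were exposed to test compounds. Growth inhibition was measured relative to vehicle-treated controls.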
# [4] = NCI Yeast Anticancer Drug Screen. Data for the bub3 strain (AID 167); conditions: S. cerevisiae bub3 mutant strain, hits give high values
# Outline: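 Steps: expose the mutant yeast strain to compound; grow alongside vehicle-treated cultures; measure growth; express inhibition against the vehicle cultures.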
# [5] = NCI Yeast Anticancer Drug Screen. Data for the mlh1 rad18 strain (AID 175); conditions: S. cerevisiae mlh1 rad18 strain growth inhibition, hits give high values
# Outline: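 Genetically defined yeast (DNA repair-deficient) exposed to compounds; growth inhibition determined relative to vehicle.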
# [6] = NCI Yeast Anticancer Drug Screen. Data for the cln2 rad14 strain (AID 165);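 note: 0% = growth equal to vehicle treated cultures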; conditions: S. cerevisiae cln2 rad14 strain, hits give high values
# Outline: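 Readout is yeast growth inhibition versus vehicle-treated controls, using a strain with cln2 and rad14 alterations exposed to compound.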
# [7] = at 5.0 µM (retest, dose inferred, filed as 0.5)
# [8] = at 50.0 µM (retest, dose inferred, filed as 5.0)
structure (smiles),measurement,setting,value
O=C(O)Cc1ccc(C2CCC(O)CC2)cc1 (configuration not stated),growth inhibition,[1],2.75% and 8.45%
same,growth inhibition,[2]; at 50.0 µM,-5.35% and -1.85%
same,growth inhibition,[3]; at 50.0 µM,3.05% and 21.2%
same,growth inhibition,[4]; at 50.0 µM,-0.15% and 5.4%
same,growth inhibition,[5]; at 50.0 µM,0.9% and 1%
CC(C)=C1C=C2CC[C@@H]3[C@](C)(CCC[C@@]3(C)C(=O)O)[C@H]2CC1,growth inhibition,[2]; [7],3%
same,growth inhibition,[2]; [8],95% (active)
same,growth inhibition,[2]; at 50.0 µM,90.2% (active)
same,growth inhibition,[3]; [7],2%
same,growth inhibition,[3]; [8],95% (active)
same,growth inhibition,[3]; at 50.0 µM,91% (active)
same,growth inhibition,[6]; [7],-4%
same,growth inhibition,[6]; [8],91% (active)
same,growth inhibition,[6]; at 50.0 µM,90.3% (active)
same,growth inhibition,[4]; [7],-1%
same,growth inhibition,[4]; [8],94% (active)
same,growth inhibition,[4]; at 50.0 µM,85.8% (active)
same,growth inhibition,[5]; [7],0%
same,growth inhibition,[5]; [8],94% (active)
same,growth inhibition,[5]; at 50.0 µM,88.5% (active)
CCc1ccc(NCc2cc(OC)c(OC)c(OC)c2)cc1,growth inhibition,[1],22.8% and 3.85%
same,growth inhibition,[2]; at 50.0 µM,-3.9% and -6.2%
same,growth inhibition,[3]; at 50.0 µM,25.9% and 33%
same,growth inhibition,[4]; at 50.0 µM,40% and 38.9%
same,growth inhibition,[5]; at 50.0 µM,-55.3% and -23.8%
Cc1ccc(-c2c(C#N)c(-c3ccc(C)cc3)n(NS(=O)(=O)c3ccccc3)c(=O)c2C#N)cc1,growth inhibition,[2]; [7],38%
same,growth inhibition,[2]; [8],94% (active)
same,growth inhibition,[3]; [7],29%
same,growth inhibition,[3]; [8],94% (active)
same,growth inhibition,[6]; [7],53%
same,growth inhibition,[6]; [8],93% (active)
same,growth inhibition,[4]; [7],52%
same,growth inhibition,[4]; [8],95% (active)
same,growth inhibition,[5]; [7],33%
same,growth inhibition,[5]; [8],85% (active)
CCOC(=O)C(N)CS (configuration not stated),growth inhibition,[2]; at 50.0 µM,-22.8% and -66.1%
same,growth inhibition,[3]; at 50.0 µM,-2.5% and -6.05%
same,growth inhibition,[6]; at 50.0 µM,-26.9% and 7.05%
same,growth inhibition,[4]; at 50.0 µM,-28.3% and -30.7%
same,growth inhibition,[5]; at 50.0 µM,4.95% and -27.9%
O=C(O)CN(CCO)CCO,growth inhibition,[1],-17.9% and -21.6%
same,growth inhibition,[3]; at 50.0 µM,21.4% and 12.2%
same,growth inhibition,[6]; at 50.0 µM,-29.1% and 1.45%
same,growth inhibition,[4]; at 50.0 µM,-27.9% and -16.8%
same,growth inhibition,[5]; at 50.0 µM,-18% and 10.1%
NCC1CCC(CN)CC1 (configuration not stated),growth inhibition,[2]; at 50.0 µM,-40.7% and -33.4%
same,growth inhibition,[3]; at 50.0 µM,-17.6% and -24.7%
same,growth inhibition,[6]; at 50.0 µM,-5.15% and 12.1%
same,growth inhibition,[4]; at 50.0 µM,-28.9% and -25.8%
same,growth inhibition,[5]; at 50.0 µM,-19.9% and -7.3%
Cc1ccc(C)c(NC(=O)CC2Sc3ccccc3NC2=O)c1 (configuration not stated),growth inhibition,[1],-0.4% and -7.3%
same,growth inhibition,[2]; at 50.0 µM,-25.8% and -19.4%
same,growth inhibition,[3]; at 50.0 µM,8.4% and -28.5%
same,growth inhibition,[6]; at 50.0 µM,21.9% and 8.45%
same,growth inhibition,[4]; at 50.0 µM,26.3% and 10.3%
same,growth inhibition,[5]; at 50.0 µM,-5.05% and -88%
CN(C)N=Nc1ccc(C(=O)O)cc1,growth inhibition,[2]; at 50.0 µM,22.1% and -1.3%
same,growth inhibition,[3]; at 50.0 µM,28.6% and 20.9%
same,growth inhibition,[6]; at 50.0 µM,-0.05% and -0.65%
same,growth inhibition,[4]; at 50.0 µM,16.9% and -21.1%
same,growth inhibition,[5]; at 50.0 µM,26.6% and 7.65%
CC(=O)/C=C/C1=C(C)CCCC1(C)C,growth inhibition,[1],-21.8% and 11.2%
same,growth inhibition,[2]; at 50.0 µM,-8.35% and -10.9%
same,growth inhibition,[3]; at 50.0 µM,-18.1% and -19.4%
same,growth inhibition,[6]; at 50.0 µM,-14.7% and 8.05%
same,growth inhibition,[5]; at 50.0 µM,11.8% and -2.2%
CCOC(=O)C(NC(C)=O)C(C)=O (configuration not stated),growth inhibition,[1],32.5% and 10.9%
same,growth inhibition,[3]; at 50.0 µM,13.1% and 8.85%
same,growth inhibition,[6]; at 50.0 µM,-4.15% and -11.7%
same,growth inhibition,[4]; at 50.0 µM,1.55% and -3.15%
same,growth inhibition,[5]; at 50.0 µM,-5.85% and 11.9%
COc1ccc(C(OCC2OC(n3ccc(NC(=O)c4ccccc4)nc3=O)C(O)C2O)(c2ccccc2)c2ccccc2)cc1 (configuration not stated),growth inhibition,[2]; [7],23%
same,growth inhibition,[2]; [8],91% (active)
same,growth inhibition,[2]; at 50.0 µM,98.2% (active)
same,growth inhibition,[3]; [7],36%
same,growth inhibition,[3]; [8],83% (active)
same,growth inhibition,[3]; at 50.0 µM,56.4%
same,growth inhibition,[6]; [7],76% (active)
same,growth inhibition,[6]; [8],96% (active)
same,growth inhibition,[6]; at 50.0 µM,84.8% (active)
same,growth inhibition,[4]; [7],52%
same,growth inhibition,[4]; [8],90% (active)
same,growth inhibition,[4]; at 50.0 µM,98.5% (active)
same,growth inhibition,[5]; [7],62%
same,growth inhibition,[5]; [8],90% (active)
same,growth inhibition,[5]; at 50.0 µM,84.2% (active)
O=[N+]([O-])c1ccc(NCS(=O)(=O)O)cc1,growth inhibition,[1],6.95% and -2%
same,growth inhibition,[3]; at 50.0 µM,-9.35% and 5.9%
same,growth inhibition,[6]; at 50.0 µM,-12.2% and -15.8%
same,growth inhibition,[4]; at 50.0 µM,8.55% and -3.05%
same,growth inhibition,[5]; at 50.0 µM,5.7% and 17.8%
CN(C)CC(O)c1cc2ccccc2c2ccccc12 (configuration not stated),growth inhibition,[2]; at 50.0 µM,22.6% and -10.7%
same,growth inhibition,[3]; at 50.0 µM,3.4% and -2.3%
same,growth inhibition,[6]; at 50.0 µM,-8.8% and -32.2%
same,growth inhibition,[4]; at 50.0 µM,18.4% and -5.5%
same,growth inhibition,[5]; at 50.0 µM,8.65% and -14.2%
C=C1C(=O)OC2/C=C(/C)C3CC(O)C(C)(CC(OC(=O)/C(C)=C/C)C12)O3 (configuration not stated),growth inhibition,[1],-9.75% and -7.75%
same,growth inhibition,[2]; at 50.0 µM,-12.9% and -20.4%
same,growth inhibition,[6]; at 50.0 µM,13.4% and 8.45%
same,growth inhibition,[4]; at 50.0 µM,-5.25% and -26.3%
same,growth inhibition,[5]; at 50.0 µM,-5.35% and 2.9%
[B]C(=O)NC(CC(C)C)C(=O)NC1c2ccsc2C(=O)C1O (configuration not stated) (tested in a mixture with another compound),growth inhibition,[2]; at 50.0 µM,18.6% and 22.4%
same,growth inhibition,[3]; at 50.0 µM,12.1% and 2.9%
same,growth inhibition,[6]; at 50.0 µM,2.9% and 16.6%
same,growth inhibition,[4]; at 50.0 µM,32.3% and 33.1%
same,growth inhibition,[5]; at 50.0 µM,-16.1% and -21.4%
CCc1cccc(CC)c1N1C(=O)C=CC1=O,growth inhibition,[2]; [7],45%
same,growth inhibition,[2]; [8],89% (active)
same,growth inhibition,[2]; at 50.0 µM,94.2% (active)
same,growth inhibition,[3]; [7],99% (active)
same,growth inhibition,[3]; [8],100% (active)
same,growth inhibition,[3]; at 50.0 µM,94% (active)
same,growth inhibition,[6]; [7],88% (active)
same,growth inhibition,[6]; [8],99% (active)
same,growth inhibition,[6]; at 50.0 µM,92.1% (active)
same,growth inhibition,[4]; [7],100% (active)
same,growth inhibition,[4]; [8],100% (active)
same,growth inhibition,[4]; at 50.0 µM,92.6% (active)
same,growth inhibition,[5]; [7],38%
same,growth inhibition,[5]; [8],87% (active)
same,growth inhibition,[5]; at 50.0 µM,93.3% (active)
CC(C)(C)OC(=O)C1CCON1C1OC(C(O)CO)C2OC(C)(C)OC21 (configuration not stated),growth inhibition,[1],-3.45% and 48.1%
same,growth inhibition,[2]; at 50.0 µM,7.85% and 43%
same,growth inhibition,[3]; at 50.0 µM,2.4% and 57.9%
same,growth inhibition,[6]; at 50.0 µM,-8.25% and 19%
same,growth inhibition,[4]; at 50.0 µM,13.2% and 38.5%
same,growth inhibition,[5]; at 50.0 µM,10.8% and 59.4%
